Drawing on PubChem BioAssay (NCATS), this text covers Potency for 49 compounds.

Inconclusive results are not listed. The source made the active and inactive calls. Unless noted, calls come from the whole dose curve.

Test [1] is described as follows: qHTS for Inhibitors of the Functional Ribonucleoprotein Complex (vRNP) of Lymphocytic Choriomeningitis Arenaviruses (LCMV): Viability assay - alamar blue signal for LCMV Primary Screen (AID 1347085; calls by dose curve; tested in HEK293 reporter line; note: nearly all actives have a fitted effect of over 80% in size).
The target in test [2] is Nucleoprotein (Lymphocytic choriomeningitis virus (strain Armstrong)) (UniProt P09992). Description: qHTS for Inhibitors of the Functional Ribonucleoprotein Complex (vRNP) of Lymphocytic Choriomeningitis Arenaviruses (LCMV): LCMV Primary Screen - GLuc reporter signal (AID 1347086). Note: nearly all actives have a fitted effect of over 70% in size.
Potency is the fitted concentration of half-maximal effect.

Sequence of Nucleoprotein (Lymphocytic choriomeningitis virus (strain Armstrong)) (P09992 whole entry, looked up): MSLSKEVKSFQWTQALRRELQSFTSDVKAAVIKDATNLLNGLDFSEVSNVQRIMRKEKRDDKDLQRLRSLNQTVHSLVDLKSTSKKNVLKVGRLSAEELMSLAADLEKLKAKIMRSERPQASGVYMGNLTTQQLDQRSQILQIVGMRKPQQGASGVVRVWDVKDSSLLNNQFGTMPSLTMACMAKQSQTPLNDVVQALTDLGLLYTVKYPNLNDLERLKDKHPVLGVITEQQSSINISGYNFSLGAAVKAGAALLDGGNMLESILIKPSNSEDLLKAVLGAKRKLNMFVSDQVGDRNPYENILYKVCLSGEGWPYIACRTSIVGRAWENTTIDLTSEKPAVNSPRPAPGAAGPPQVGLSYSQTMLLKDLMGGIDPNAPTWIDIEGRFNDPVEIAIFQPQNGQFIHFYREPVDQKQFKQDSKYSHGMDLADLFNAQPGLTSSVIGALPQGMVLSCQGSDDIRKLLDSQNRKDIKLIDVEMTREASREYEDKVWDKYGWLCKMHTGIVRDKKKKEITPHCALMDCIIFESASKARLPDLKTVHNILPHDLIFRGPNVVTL

`C=C1C(=CC=C2CCCC3(C)[C@@H]([C@H](C)C=CC=CC(O)(CC)CC)CC[C@@H]23)C[C@@H](O)C[C@@H]1O` (some centres not stated): the Potency result in test [1] and in test [2] was “inactive” each time.
As for `Cn1c2cc(S(C)=O)sc2c2cnn(Cc3cccc(N)c3)c(=O)c21` (configuration not stated), the Potency entry in test [1] and in test [2] was “inactive” throughout.
For the compound `Nc1ccc(-c2ccc3ncc4ccc(=O)n(-c5cccc(C(F)(F)F)c5)c4c3c2)cn1`, the Potency in test [1] and in test [2] was 5.4 nM (active) throughout.
As for `CS(=O)(=O)Oc1ccc2c(NC(N)=O)c(C(=O)c3ccc(Cl)cc3Cl)oc2c1`, in test [1], the Potency was 27300 nM (active). Further, the Potency result in test [2] is “inactive”.
In the same order, the values of `C[C@@H](Oc1cc(-n2cnc3ccc(CN4CCN(C)CC4)cc32)sc1C(N)=O)c1ccccc1C(F)(F)F` are “inactive” and “inactive”.
In the case of `O=C(Nc1ccc(Oc2ccc(Cl)cc2)c(Cl)c1)c1cc(I)cc(I)c1O`, the Potency entry in test [1] and in test [2] was “inactive” in each case.
As for `CC(C)(C)OC(=O)Nc1ccc(-c2cc(C(=O)NCCCCCCC(=O)NO)no2)cc1`, the Potency in test [1] is 19300 nM (active).
Regarding `O=C(O)c1ccccc1NCCc1ccccc1`, the Potency entry in test [1] and in test [2] was “inactive” each time.
As for `O=C(O)Cc1ccccc1Oc1ccc(Cl)cc1Cl`, the Potency entry in test [1] and in test [2] was “inactive” in each case.
Regarding `CCCCCCCCOc1ccc(C(=O)c2ccccc2)c(O)c1`, the Potency entry in test [1] and in test [2] was “inactive” in each case.
Take `CC(C)[C@H](CO)Nc1nc(Nc2ccc(C(=O)O)c(Cl)c2)c2ncn(C(C)C)c2n1`: the Potency in test [1] is 3850 nM (active). The Potency result in test [2] is “inactive”.
In the case of `C=CC(=O)Nc1cc2c(Nc3ccc(F)c(Cl)c3)ncnc2cc1C#CC(C)(C)N1CCN(C)CC1`, the Potency entry in test [1] and in test [2] was “inactive” in each case.
With `N=C1N=C(N)c2cc3ccccc3cc21`, the Potency result in test [1] and in test [2] was “inactive” throughout.
On to `Cn1cc(-c2[nH]c3cc(NC(=O)[C@H](N)C4CCCCC4)cc4c3c2C=NNC4=O)cn1`, for which the Potency is 4850 nM (active) in test [1] and 2730 nM (active) in test [2].
The like results for `COc1cccc2c1CCCC2CCCN1CCN(C2CCCCC2)CC1` (configuration not stated) were, in that order, “inactive” and “inactive”.
As for `COc1ccccc1-c1cccc(-c2c(O)c3cc(C#N)c(Cl)cc3[nH]c2=O)c1`, the Potency result in test [1] and in test [2] was “inactive” each time.
As to `CCC(C(=O)O)c1ccc(N2Cc3ccccc3C2=O)cc1` (configuration not stated), the Potency entry in test [1] and in test [2] was “inactive” each time.
Take `NC(CP(=O)(O)O)C(=O)O` (configuration not stated): the Potency entry in test [1] and in test [2] was “inactive” throughout.
Regarding `CCC=CC[C@H]1C(=O)CC[C@@H]1CC(=O)OC`, the Potency result in test [1] and in test [2] was “inactive” throughout.
As for `COc1cc2ncn(-c3cc(OCc4ccccc4C(F)(F)F)c(C(N)=O)s3)c2cc1OC`, the Potency in test [1] and in test [2] was 1720 nM (active) each time.
In the case of `CC(C)(C)COc1ccc(-n2cc(C(=O)O)cn2)cc1C#N`, the Potency result in test [1] and in test [2] was “inactive” each time.
For `NC(CO)(CO)CCc1ccc(Sc2cccc(OCc3ccccc3)c2)cc1Cl`, the Potency entry in test [1] and in test [2] was “inactive” throughout.
`O=C1CCCN1CC#CCN1CCCC1`: the Potency entry in test [1] and in test [2] was “inactive” in each case.
As to `CN1C(=O)C(Cc2c[nH]c3ccccc23)NC1=S` (configuration not stated), the Potency result in test [1] and in test [2] was “inactive” in each case.
Turning to `CN1C2CCC1CC(OC(=O)c1cc(Cl)cc(Cl)c1)C2` (configuration not stated), the Potency result in test [1] and in test [2] was “inactive” throughout.
With `Cc1ccccc1C(C(=O)NC1CCCC1)N(C(=O)Cn1cnc2ccccc21)c1cccc(F)c1` (configuration not stated), the Potency result in test [1] and in test [2] was “inactive” each time.
Take `CC(C)(C)c1[nH]cnc1C=c1[nH]c(=O)c(=Cc2ccccc2)[nH]c1=O`: the Potency in test [1] was 7.9 nM (active); in test [2], 31.4 nM (active).
In the same order, the values of `c1ccc2sc(C3(N4CCCCC4)CCCCC3)cc2c1` are “inactive” and “inactive”.
Take `Cc1cccc(-c2nn(C(=S)Nc3ccccc3)cc2-c2ccnc3ccccc23)n1`: the Potency entry in test [1] and in test [2] was “inactive” in each case.
`CCCN1CCO[C@@H]2c3cc(O)ccc3OC[C@H]21`: the Potency entry in test [1] and in test [2] was “inactive” throughout.
Regarding `CC(C)(C)c1cc(NC(=O)Nc2ccc(-c3cn4c(n3)sc3cc(OCCN5CCOCC5)ccc34)cc2)no1`, the Potency entry in test [1] and in test [2] was “inactive” throughout.
Take `CNC(=O)c1ccc(N2C(=S)N(c3ccc(C#N)c(C(F)(F)F)c3)C(=O)C2(C)C)cc1F`: the Potency entry in test [1] and in test [2] was “inactive” each time.
As for `COc1cc2c(Oc3ccc4[nH]c(C)cc4c3F)ncnc2cc1OCCCN1CCCC1`, the Potency result in test [1] and in test [2] was “inactive” in each case.
Turning to `C[C@@H](N)C1CCC(C(=O)Nc2ccncc2)CC1` (some centres not stated), the Potency in test [1] was 863 nM (active); in test [2], 9680 nM (active).
The like results for `OCc1ccccn1` were, in that order, “inactive” and “inactive”.
Take `C[C@]12N[C@H](Cc3ccccc31)c1ccccc12`: the Potency result in test [1] and in test [2] was “inactive” throughout.
As for `COc1ccc2c(c1)c1c3n2CCN(C)C3=NCC1`, the Potency result in test [1] and in test [2] was “inactive” in each case.
In the case of `C=CCN1CC[C@]23CCCCC2[C@H]1Cc1ccc(O)cc13` (some centres not stated), the Potency result in test [1] and in test [2] was “inactive” throughout.
Consider `CC(=O)Oc1cccc(C)c1`, for which the Potency entry in test [1] and in test [2] was “inactive” in each case.
With `Nc1ccc(O)c([N+](=O)[O-])c1`, the Potency entry in test [1] and in test [2] was “inactive” in each case.
Turning to `CC1(C)SCCN(S(=O)(=O)c2ccc(OCC#CCO)cc2)[C@@H]1C(=O)NO`, the Potency result in test [1] and in test [2] was “inactive” each time.
As for `CN(C)C1CCN(C(=O)c2ccc(NC(=O)Nc3nc(N4CCOCC4)nc(N4CCOCC4)n3)cc2)CC1`, the Potency is 61.1 nM (active) in test [1] and 96.8 nM (active) in test [2].
As for `COc1ncc(-c2ccc3nccc(-c4ccnnc4)c3c2)cc1NS(=O)(=O)c1ccc(F)cc1F`, the Potency was 17.2 nM (active) in test [1] and 34.3 nM (active) in test [2].
The like results for `COc1nc(C)cnc1NS(=O)(=O)c1cccnc1-c1ccc(-c2nnco2)cc1` were, in that order, “inactive” and “inactive”.
The like results for `O=c1cc(-c2ccccc2)oc2ccccc12` were, in that order, “inactive” and “inactive”.
The like results for `Cc1cc(SCc2sc(-c3ccc(C(F)(F)F)cc3)nc2C)ccc1OCC(=O)O` were, in that order, “inactive” and “inactive”.
With `O=C(O)[C@@H]1CCN1`, the Potency result in test [1] and in test [2] was “inactive” in each case.
In the case of `CC(C)(C)c1nnc(NS(=O)(=O)c2ccccc2)s1`, the Potency entry in test [1] and in test [2] was “inactive” in each case.
As to `O=C(O)Cc1cnc[nH]1`, the Potency entry in test [1] and in test [2] was “inactive” throughout.
